Data published in ChEMBL document CHEMBL3988442, “University of Dundee, Small-Polar-MMV Screening Library” (2021).
About 1,200 (3.2%) of roughly 38,000 compounds showed an effect of 50% or more. The median lay at about -58%. For the sample, strong results were picked, then their nearest neighbours and some compounds at random.

Tested on: Plasmodium falciparum
Test: Calibr Malaria Delayed Death Assay SOP
Type: functional, organism-based
Design: scale not given: in the data most compounds retested in dose-response had high values
Settings: concentration 4.99e-06 (unit not given; other assays of the set use mol/L)

| SMILES | Percent Effect [%] |
| --- | --- |
| Cc1cnn(CCC(=O)N2CCCN(c3ccccc3C#N)CC2)c1 | -36.97 |
| COc1ccc(C(C(=O)O)N(C)CCN2CCOCC2)c(C)c1 (stereo not drawn) | -92.34 |
| N#Cc1ccc(F)c(CNc2ccc(F)cc2OCCO)c1 | -1.485 |
| Cc1ccsc1CN(C)Cc1ncccc1C(=O)O | -86.93 |
| O=S(=O)(NCC1CCOC1)N1CCc2ccccc2C1 (stereo not drawn) | -79.01 |
| Cc1ccccc1CNCC(O)c1ccc(OC(C)C)cc1 (stereo not drawn) | 92.11 |
| Clc1ccccc1C1(c2ccnc(C3CC3)n2)CCNCC1 | 72.39 |
| COc1ccc(Cl)cc1NC(=O)N1CCc2nc(NC(C)=O)sc2C1 | -92.85 |
| CCN(C(C)c1cccc(O)c1)S(=O)(=O)c1cccnc1 (stereo not drawn) | 75.64 |
| CN(C)c1ccc(C(=O)N2CCCC2c2cnn(C)c2)cn1 (stereo not drawn) | -130.6 |
| CC(C)c1ncc2c(n1)CN(CCCc1nc3ccccc3o1)CC2 | 69.07 |
| Cn1cnnc1CNC(=O)C1CCCN(Cc2cccc(F)c2)C1 (stereo not drawn) | -147.7 |
| CCCn1ncc(CN(CCN(C)C)Cc2ccsc2)c1C | 54.25 |
| CN(C)[C@@H]1CCN(c2ncc(F)cn2)[C@H]1Cc1ccccc1.O=C(O)C(F)(F)F.O=C(O)C(F)(F)F | 88.46 |
| O=C(c1cccnc1)N1CC(S(=O)(=O)c2ccc(Cl)cc2)C1 | -41.36 |
| Cc1cnc(N2CC[C@@H]3O[C@@H](COCC(=O)N(C)C)CC[C@@H]32)nc1.O=C(O)C(F)(F)F | -30.4 |
| Cc1c(C(C)N)cnn1-c1ccccn1 (stereo not drawn) | -122.1 |
| CC(CC(=O)c1ccco1)NC(=O)c1ccon1 (stereo not drawn) | -111.2 |
| O=C1CC(c2ccncc2)c2c(c(C(=O)O)cn2-c2ccccc2)N1 (stereo not drawn) | -138.8 |
| COCC(=O)N1CCC2(COCc3cnc(NCc4ccco4)nc32)C1 (stereo not drawn) | -70.56 |
| Fc1cccc(N2CCCC3(CN(Cc4ccco4)CCO3)C2)c1.O=C(O)C(F)(F)F.O=C(O)C(F)(F)F (stereo not drawn) | 40.81 |
| COc1cccc(N2C(=O)CC3(CCNCC3)C2=O)c1.Cl | -133.6 |
| CC(C)[C@@H]1CN(C(=O)NCc2ccco2)C[C@H]1N(C)C | -12.41 |
| CN1CCN(C(=O)c2occc2CN2C(=O)Cc3ccccc32)CC1 | 53.65 |
| CN1C[C@H]2N(c3ncccn3)CCC[C@@]2(C(=O)NCC2CC2)C1.O=C(O)C(F)(F)F | -55.87 |
| O=C1NC(C(=O)NCc2cccnc2Oc2ccc(F)c(F)c2)CO1 (stereo not drawn) | -127.9 |
| Cc1noc(C)c1CS(=O)(=O)CC(=O)N(C)Cc1cccc(F)c1 | -32.62 |

| SMILES | Percent Effect [%] |
| --- | --- |
| Cc1ccc(SC2CCCC2)c(C(=O)NCc2n[nH]c(=O)[nH]2)c1 | -25.99 |
| N#Cc1ccc(OCC(O)CN2CCc3cncnc3C2)cc1 (stereo not drawn) | -94.24 |
| CO[C@H]1CCN(Cc2nccs2)C[C@@H]1Cc1ccccc1 | -31.89 |
| O=c1ccc(-c2cccs2)nn1CN1CCc2ccccc2C1 | -135 |
| Cn1cc(CN2CCCC23CCN(c2nc4ccccc4s2)CC3)cn1 | 50.94 |
| COCC(=O)N1C[C@@H](OCc2cccnc2)[C@H]2OCCC[C@@H]21.O=C(O)C(F)(F)F | 7.671 |
| CCOc1ccc(CNCCCn2ccnc2)cc1Br | 79.67 |
| CCCNC(=O)c1cc2c(s1)CCN2C(=O)c1ccccc1 | -140.9 |
| CS(=O)(=O)NC(=O)c1ccn(-c2ccc(Cl)c(Cl)c2)n1 | -100.9 |
| CN1CCCC(CNC(=O)CN(C)S(=O)(=O)c2cccnc2)C1 (stereo not drawn) | -82.06 |
| CC[C@@H]1N(Cc2nccs2)CCC[C@]12CCC(=O)N2CCOC.O=C(O)C(F)(F)F | -51.09 |
| Cc1cc(C2CCCN2CCC(=O)N2CCc3sccc3C2)no1 (stereo not drawn) | -5.731 |
| O=C(C1CCC1)N1CCC(=O)N(C2CC2)Cc2cc(F)ccc21 | -6.345 |
| OC1(CNc2ccc(F)cc2)CCNCC1 | 9.673 |
| CC(=O)Nc1ccc(-c2ccccc2CCN)cc1 | -117.7 |
| CNC(=O)CN1CCC(NC2CSCCc3ccccc32)CC1 (stereo not drawn) | -108 |
| Cc1c(C(=O)NCCC(C)C)nnn1-c1cccc2c1CCN(C)C2 | -15.36 |
| CCSc1nc2ccccc2c(=O)n1OCC(=O)OC | -35.88 |
| CNc1oc(-c2cc(S(=O)(=O)N3CCCC3)c(C)o2)nc1C#N | -60.45 |
| CN1CCC(C(=O)N2CCN(Cc3cccc(Cl)c3)CC2)CC1=O (stereo not drawn) | -101.4 |
| O=C(NCCc1nnc2n1CCC2)NC1(c2cccc(F)c2)CC1 | -62.64 |
| CCC(CNS(C)(=O)=O)Oc1ccccc1C (stereo not drawn) | -141.4 |
| Cc1ncc2c(n1)CN(CC(=O)Nc1cc(C)on1)CC2 | -14.27 |
| O[C@H]1CC[C@@H](Cc2cc(-c3ccccn3)on2)O[C@@H]1CNCC1CC1 | -74.71 |
| NC(=O)CN(Cc1ccc(Br)cc1)C(=O)c1cccnc1 | -140.6 |
| COc1cc(S(=O)(=O)N2CCc3cc(Br)ccc32)cc(C(=O)O)c1OC | -66.42 |
